USP8 block: human USP8 deubiquitinase inhibition; P40818; purified USP8, Ub-rhodamine cleavage fluorescence, 30 min; inhibition, % at 20 µM; hit rate 4.2% among 47,000
USP28 block: human USP28 deubiquitinase inhibition. Q96RU2. purified USP28, Ub-rhodamine cleavage fluorescence, 30 min. inhibition, % at 25 µM. hit rate 3% among 47,000. AID 1645857
USP17 block: inhibitors of human USP17 deubiquitinase; hit rate 6.5% among 47,000; A8MUK1; inhibition, % at 50 µM; purified USP17, Ub-rhodamine cleavage fluorescence, 3 h
Target sequence (A8MUK1 whole entry, looked up): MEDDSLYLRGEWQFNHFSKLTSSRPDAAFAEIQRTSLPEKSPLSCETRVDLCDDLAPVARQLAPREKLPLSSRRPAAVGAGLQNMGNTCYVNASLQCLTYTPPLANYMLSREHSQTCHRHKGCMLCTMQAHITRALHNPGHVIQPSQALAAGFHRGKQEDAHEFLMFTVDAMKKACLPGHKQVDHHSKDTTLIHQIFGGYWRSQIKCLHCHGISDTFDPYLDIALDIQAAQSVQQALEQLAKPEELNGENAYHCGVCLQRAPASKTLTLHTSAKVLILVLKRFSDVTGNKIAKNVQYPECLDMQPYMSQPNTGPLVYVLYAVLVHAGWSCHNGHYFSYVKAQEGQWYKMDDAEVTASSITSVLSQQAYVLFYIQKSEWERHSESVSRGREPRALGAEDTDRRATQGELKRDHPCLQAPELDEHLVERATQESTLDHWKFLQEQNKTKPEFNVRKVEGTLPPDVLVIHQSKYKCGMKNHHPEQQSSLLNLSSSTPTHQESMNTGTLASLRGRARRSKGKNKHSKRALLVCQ
OTUD3 inh: blocks human OTUD3 ubiquitin-rhodamine cleavage; purified OTUD3, Ub-rhodamine fluorescence, 2 h; inhibition, % at 25 µM; AID 1645858; Q5T2D3; hit rate 0.7% among 47,000
USP30 block: human USP30 deubiquitinase inhibition | hit rate 5.3% among 47,000 | AID 1645860 | Q70CQ3 | inhibition, % at 25 µM | purified USP30, Ub-rhodamine cleavage fluorescence
Of the large screens only hits and unclear results are named; the others gave an inactive call. Shown are actives, neighbours in structure and some others; about 13% of the full set was active somewhere. No stated cut-off is given here; in the data, active means inhibition above about 30%; inactive means the rest.

Cc1cc(-c2cncc(C3CCCN(C(=O)C(C)(C)C)C3)n2)n[nH]1 (configuration not stated)	none
O=C(Cn1cnc2c(oc3ccccc32)c1=O)NCc1ccccc1Cl	USP17 block 87.2
O=C(O)c1ccc(OC(=O)C(c2ccccc2)c2ccccc2)cc1	none
COc1ccc(-n2ncc3c2CCCN(C(=O)C2CCCC2)C3)cc1	none
COc1ccc(CCNC(=O)CSc2cn(CC(=O)N3CCCCC3)c3ccccc23)cc1OC	none
O=C(c1nnn(Cc2ccc(Cl)cc2)c1-n1cccc1)N1CCCC1	USP28 block 76.1
COc1ccc(CNC(=O)c2ccc(-c3nc4cccnc4n(C)c3=O)cc2)cc1OC	none
O=C(Nc1ccc(NS(=O)(=O)c2ccc3c4c(cccc24)CC3)cc1)c1ccccc1	USP8 block 43, USP17 block 50
COC(=O)c1cc(C)sc1NC(=O)c1cccc(OC)c1OC	none (no result: USP17 block)
O=C(Nc1cccc(OC(=O)c2ccc3c(c2)OCO3)c1)c1ccccc1	none
CCOc1ccc(NC(=O)CSC2=NC3(CCCC3)Nc3ccccc32)cc1	USP17 block 30
CC(C)=CCC[C@@](C)(O)[C@@H]1CC[C@@](C)(O)[C@H]1C	USP30 block 33
CC(=O)O[C@@H]1/C=C(/C)[C@H](OC(=O)c2ccc(O)cc2)C/C=C(/C)CCCC1(C)C	USP17 block 31
Fc1cccc(Cn2cc(-c3noc(-c4ccncc4)n3)nn2)c1	USP17 block 66
Cn1ncc(-c2nc(-c3ccc(Cl)cc3)cs2)c1NC(=O)NC(=O)c1c(F)cccc1F	USP17 block 53 (no result: USP28 block, USP30 block)
CCn1cc2c(n1)c(=O)n(Cc1ccccc1)c(=O)n2CC(=O)NCc1ccc(C)cc1	USP8 block 60.5, USP17 block 55.9, OTUD3 inh 34.7, USP30 block 90.4
Cc1cc(=O)n(CC(=O)N2CCCc3ccccc32)c(N2CCCCC2)n1	none
CN(CC(=O)N1CCOCC1)C(=O)CN1C(=O)NC(C)(c2cc3ccccc3o2)C1=O (configuration not stated)	none
O=C(Nc1ccc(Cl)cc1)N1CCCN(Cc2ccc(F)cc2)CC1	none
Cc1ccc(NC(=O)CC2C(=O)Nc3nc(-c4ccccc4)nn32)cc1 (configuration not stated)	USP17 block 45
Cc1ccc(COc2ccccc2C2CC(=O)Nc3n[nH]c(C)c32)cc1 (configuration not stated)	none
CC(C)C(=O)Nc1cccc(C(=O)OCC(=O)c2ccc3ccccc3c2)c1	none
Cn1cc(C(=O)Nc2cccnc2)c2nn(-c3ccccc3)c(=O)c-2c1	USP8 block 31
Cc1ccc(OCC(=O)Nc2ccc(NC(=O)c3cccc(Cl)c3)cc2)cc1C	none
COc1ccc(CC(=O)Nc2cc(N3CCCS3(=O)=O)ccc2C)cc1	none
CCc1nc(SCc2ccco2)c2oc3ccccc3c2n1	none
COC(=O)c1ccccc1NC(=O)Cn1c(=O)n(Cc2ccc(C(=O)NCc3ccco3)cc2)c(=O)c2ccccc21	USP8 block 38.7
COc1ccc(N(C)c2nc(-c3ccc(OC)c(OC)c3)no2)c(OC)c1	none
Cc1ccc(Cn2c(CCNC(=O)c3ccc(Cl)cc3)nc3ccccc32)cc1	USP17 block 68, USP30 block 52
Cc1nnc(-c2cn(CC(=O)NC3CCCCCC3)c3ccccc23)o1	none
Cc1ccc(C)c(Nc2nc(NCc3ccccc3)c3ccccc3n2)c1	USP28 block 61, USP17 block 51, OTUD3 inh 33, USP30 block 82
Cc1nccnc1CCC1COCCN1C(=O)c1ccc2n[nH]nc2c1 (configuration not stated)	USP30 block 31.4
Cc1cc(-c2cnc(NCc3cccc(F)c3)nc2[C@@H]2CCCO2)on1	USP28 block 35
COc1cc(OC)c(NC(C)C(=O)Nc2ccc3c(c2)OCO3)cc1Cl (configuration not stated)	USP8 block 37
COC(=O)CSc1nc2ccccc2c(=O)n1Cc1ccco1	none
CSc1ncccc1C(=O)Nc1ccnn1Cc1ccccn1	none
COc1ccc(C2(c3nnc(C(C)Oc4ccc(F)cc4)o3)CCOCC2)cc1 (configuration not stated)	none
O=C(c1ccncc1)c1c[nH]c2ccc(Br)cc2c1=O	none (no result: USP28 block, USP30 block)
COc1ccc(Cl)cc1C(=O)NNC(=O)c1cc(-c2ccccc2)n[nH]1	USP8 block 85
CCc1ccc(NC(=O)c2ccc(SCCN3CCOCC3)nc2)cc1	none
CCOCCCNC(=O)c1cc2c(=O)n3cccc(C)c3nc2n1Cc1ccccc1	USP17 block 41, USP30 block 44
COc1ccc(Cn2nnc(C(=O)NC3CCCCC3)c2-n2cccc2)cc1	USP8 block 48.7, USP28 block 41.6, USP17 block 48.1
C=C(NC(=O)C(=C)NC(=O)c1csc(-c2ccc3c(n2)-c2csc(n2)-c2csc(n2)C(C(C)C2CO2)NC(=O)C(Cc2ccc(O)cc2)NC(=O)c2csc(n2)C(C(O)c2ccccc2)NC(=O)c2nc(sc2C)C(CC(N)=O)NC(=O)c2csc-3n2)n1)C(=O)O (configuration not stated)	USP17 block 68
COc1ccc(C2NC(=O)NC(C)=C2C(=O)OC2CCCC2)cc1OC (configuration not stated)	USP8 block 35
O=C1CC(c2ccccc2F)c2c(nc(-c3ccccc3)[nH]c2=O)N1 (configuration not stated)	none
COc1ccc(NC(=O)C2CCCN(S(=O)(=O)N3CCC(C)CC3)C2)c(OC)c1 (configuration not stated)	USP8 block 43.5
CCc1ccc(NC(=O)c2sc3ncnc(N4CCN(C)CC4)c3c2C)cc1	USP28 block 35
COCCn1cc(NC(=O)N2CCN(c3cccc(Cl)c3)CC2)c2ccccc21	none
COc1cccc(C(=O)NCCSc2ccc(Cl)cc2)c1	USP28 block 44, USP17 block 35
O=S(=O)(Cc1ccc(F)cc1)c1c[nH]c2ccccc12	USP8 block 68
COc1ccc(-c2ocnc2C(=O)Nc2cc(F)ccc2F)cc1	none
Cc1cc(C)cc(N2C(N)=NC(N)=NC2c2ccccc2F)c1 (configuration not stated)	USP30 block 37
CCCCNC(=O)N1CCc2nc(NC)n(-c3ccccc3)c(=O)c2C1	none
Cc1noc(-c2ccc(-n3ncc(C(=O)NCc4ccccc4C)c3C)nc2)n1	none
COc1ccc(NC(=O)COc2ccccc2-c2nnc(-c3ccccc3)o2)cc1	USP17 block 35, USP30 block 33
COc1ccc(NS(=O)(=O)c2ccc3c(c2)CCCC(=O)N3)c(OC)c1	none
O=C(CSC1=NC2(CCCCC2)Nc2ccccc21)Nc1ccc(F)cc1F	none
Cc1cc(=O)n(CC(=O)Nc2ccccc2C)c(Nc2ccc(F)cc2)n1	USP30 block 72.6
COc1ccc(-c2ccc(=O)n(Cc3ccc(F)cc3)n2)cc1OC	none
CSc1nc2ccc3nc(NC(=O)c4ccccc4Oc4ccccc4)sc3c2s1	none
Cc1ccc2nc(C)cc(C(=O)NCc3ccc(C)o3)c2c1	none
CC1(C)CC2CC(C)(CN2Cc2c(O)ccc3ccccc23)C1 (configuration not stated)	USP8 block 87, USP17 block 57
COc1cccc(C(=O)Oc2ccc3c(=O)c(-c4ccc(OC)c(OC)c4)coc3c2)c1	USP17 block 79.5
CC(=O)N[C@@]12CN(CC(=O)Nc3cc(C)ccc3F)CC[C@@H]1[C@@H](c1ccccc1)N(C)C2	none
COCCCn1c(C(=O)Nc2cccc(OC)c2)cc2c(=O)n3cccc(C)c3nc21	none
Cc1ccc(F)c(NS(=O)(=O)c2cc3n(c2)CCCNC3=O)c1	none

Screening results as filed in PubChem BioAssay.
